Source: PubChem BioAssay (Broad Institute)
T_cruzi_growth: blocks T. cruzi growth in NIH3T3 culture; inhibition, % at 8.34 µM; 77,000 compounds, 5.9% hits; T. cruzi beta-gal in NIH3T3, GalScreen luminescence, 90 h;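 active = mean inhibition above about 93%, with at least 55% of replicates each passing it, limit read from the data, passing the limit was not always enough; inconclusive = only one of those two conditions holds; inactive = neither condition holds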
Pf_Dd2_inh: P. falciparum Dd2 growth inhibition; SYBR Green, 72 h; stronger effect = lower value; activity change, % at 10 µM; 94,000 compounds, 2.3% hits; in the data active = activity change below about -80%; inconclusive = no clear call, values can overlap the other calls
C_diff_HTS: inhibitors of Clostridium difficile growth; 86,000 compounds, 0.25% hits; growth activity, negative = inhibition, % at 16 µg/mL (by protocol); Clostridium difficile clinical isolate growth, OD600, 24 h; stronger effect = lower value; AID 1259249;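 active = mean growth activity at or below -80% and every replicate also at or below -80%; inconclusive = mean at or below -80% but some replicate above -80%; inactive = mean growth activity above -80%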;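 note: 0% = DMSO wells and -100% = levofloxacin 16 µg/mL wells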
* hit, by the source's call; ? = inconclusive; . = not tested or not shown. In the library only some 6.8% were active in any assay of this set; here they are far more common.

SMILES T_cruzi_growth Pf_Dd2_inh C_diff_HTS
C[C@H](CO)N1C[C@H](C)[C@@H](CN(C)C(=O)CC2CC2)Oc2cc(C3=CCCC3)ccc2S1(=O)=O 40 -5 6
C[C@@H]1CN([C@H](C)CO)C(=O)c2cccc(NC(=O)c3nc4ccccc4s3)c2O[C@H]1CN(C)Cc1ccc(C(=O)O)cc1 31 -11 -2
C[C@@H]1CN([C@H](C)CO)C(=O)c2cc(NC(=O)CCC(F)(F)F)ccc2O[C@@H](C)CCCCO[C@@H]1CN(C)S(=O)(=O)c1ccc(Cl)cc1 85 ? 13
O=C(C[C@@H]1C[C@@H]2c3cc(NC(=O)c4cccnc4)ccc3O[C@@H]2[C@H](CO)O1)NCc1ccccc1 -10 30 .
C[C@H](CO)N1C[C@H](C)[C@H](CN(C)Cc2ccc(C(=O)Nc3ccccc3N)cc2)Oc2c(NS(=O)(=O)c3ccc(Cl)cc3)cccc2C1=O . -89* 9
N#C[C@@H]1[C@@H](c2ccc(-c3ccc(F)cc3)cc2)[C@H](CO)N1C(=O)Cc1ccccc1 62 -19 3
N#C[C@H]1[C@@H](c2ccc(C#Cc3ccccc3F)cc2)[C@@H](CO)N1C(=O)C1CCCC1 . -89* -14
Cc1ccc(S(=O)(=O)N(C)C[C@@H]2Oc3ccc(NC(=O)Cc4cn(C)c5ccccc45)cc3CC(=O)N([C@@H](C)CO)C[C@H]2C)cc1 48 -83* -15
CCCC#Cc1ccc2c(c1)O[C@H](CN(C)C(=O)Nc1ccc(OC)cc1)[C@H](C)CN([C@H](C)CO)S2(=O)=O 83 -87* .
C[C@H]1CCCCO[C@@H](CN(C)Cc2ccncc2)[C@@H](C)CN([C@@H](C)CO)C(=O)c2cc(NS(=O)(=O)c3ccc(Cl)cc3)ccc2O1 91 -43 -4
O=C(C[C@@H]1C=C[C@H](NC(=O)c2cccc(F)c2)[C@@H](CO)O1)NCCN1CCCC1 . 4 -3
C[C@H](O)C#Cc1ccc([C@@H]2[C@@H](CO)N3CCCCN(S(=O)(=O)Cc4ccccc4)C[C@@H]23)cc1 54 -40 -4
CO[C@@H]1CN(C)C(=O)c2cc(NC(=O)c3ccc(-c4ccccc4)cc3)ccc2OC[C@@H](C)NC[C@@H]1C . -97* .
O=C(C1CCC1)N1CCCCN2[C@@H](CO)[C@@H](c3ccc(C#CC4CCCC4)cc3)[C@@H]2C1 86 -56 4
Cc1ccc(S(=O)(=O)Nc2ccc3c(c2)C(=O)N([C@H](C)CO)C[C@@H](C)[C@@H](CN(C)C(=O)Nc2ccccc2)OCCCC[C@@H](C)O3)cc1 -60 -83* .
C[C@H]1CN([C@@H](C)CO)C(=O)Cc2cc(NC(=O)c3ccncc3)ccc2O[C@@H]1CN(C)Cc1ccc(C(=O)Nc2ccccc2N)cc1 . -86* -3
C[C@@H]1CN([C@@H](C)CO)C(=O)c2cccc(NS(=O)(=O)c3ccc(F)cc3)c2O[C@@H]1CN(C)Cc1ccc(C(=O)Nc2ccccc2N)cc1 79 -90* 9
C[C@H](CO)N1C[C@H](C)[C@H](CN(C)Cc2ccc(C(=O)Nc3ccccc3N)cc2)Oc2c(NC(=O)Nc3cccc4ccccc34)cccc2C1=O . ? 3
COCC(=O)Nc1ccc2c(c1)[C@H]1C[C@@H](CC(=O)NCc3ccncc3)O[C@@H](CO)[C@H]1O2 39 19 -3
C[C@H]1CN([C@@H](C)CO)C(=O)c2cccc(NC(=O)c3ccc(-c4nccs4)cc3)c2O[C@@H]1CN(C)Cc1ccccc1 71 -18 2
COCC(=O)Nc1ccc2c(c1)OC[C@@H](C)N(Cc1cc(F)ccc1F)C[C@@H](C)[C@@H](OC)CN(C)C2=O 40 9 .
CO[C@@H]1CN(C)C(=O)c2cc(NC(=O)c3cc(C)on3)ccc2OC[C@@H](C)N(S(=O)(=O)c2cccc(C)c2)C[C@H]1C 68 -50 .
C[C@@H]1CN([C@@H](C)CO)C(=O)c2cc(NS(=O)(=O)c3cccs3)ccc2O[C@@H](C)CCCCO[C@@H]1CN(C)S(=O)(=O)c1ccc(F)cc1 61 -83* 26
C[C@@H]1CCCCO[C@H](CN(C)C(=O)Nc2ccc(C(F)(F)F)cc2)[C@@H](C)CN([C@@H](C)CO)C(=O)c2cc(NS(=O)(=O)c3ccc(Cl)cc3)ccc2O1 81 -84* 7
C[C@H]1CN([C@@H](C)CO)C(=O)c2cc(NC(=O)Nc3ccc(C(F)(F)F)cc3)ccc2O[C@@H]1CN(C)Cc1ccc(Cl)c(Cl)c1 84 -33 1
COCC#Cc1ccc([C@@H]2[C@@H](CO)N3CCCCN(S(=O)(=O)c4ccccc4F)C[C@H]23)cc1 87 -53 -8
